In the library only some 21% were active in any assay of this set; here they are far more common.
D3 antag: qHTS of D3 Dopamine Receptor Antagonist: qHTS; hit rate 2.5% among 360,000; max response, negative = inhibition, %; D3R cells, DiscoveRx beta-arrestin luminescence, antagonist mode; stronger effect = lower value; D(3) dopamine receptor (Homo sapiens), P35462; in the data active = max response below about -50%; inconclusive = no clear call, values can overlap the other calls
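Cells plated overnight at 1500 cells/well, then exposed to library compounds with dopamine controls for 90 minutes at 37 degrees C. DiscoveRx reagent added for 30–60 minutes at room temperature; luminescence read, quantitative HTS format.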
IL1B secr inh: qHTS for Inhibitors of Inflammasome Signaling: IL-1-beta AlphaLISA Primary Screen; THP-1 LPS/ATP IL-1B secretion, AlphaLISA, 16 h; stronger effect = lower value; activity change, % at 57.5 µM; hit rate 4.7% among 360,000; AID 743279, 2014; in the data active = activity change below about -50%; inconclusive = mostly about -30% to -49%
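THP-1 cells pretreated 1 hr with compounds (up to 57.5 uM final), then stimulated with LPS (250 ng/mL final) plus ATP (1.25 mM final); secreted IL-1B measured by AlphaLISA after 16 hr, decreased signal indicating inhibition.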
TDP1 cell CPT: qHTS for Inhibitors of human tyrosyl-DNA phosphodiesterase 1 (TDP1): qHTS in cells in presence of CPT; chicken DT40 Tdp1-/-;hTDP1 cells + 20 nM CPT, ATP luminescence, 48 h; Potency, µM (series often up to 46.2 µM), actives largely listed as inhibitors; hit rate 12% among 420,000; also: nearly all actives have a fitted effect of over 55% in size
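Cell growth measured by CellTiter-Glo luminescence after a minimum 48 h, 37 C compound exposure with 20 nM CPT in Tdp1-knockout DT40 cells stably expressing hTDP1, seeded 400/well; qHTS titration format.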
DRD3 agonist: qHTS of D3 Dopamine Receptor Agonist: qHTS | D(3) dopamine receptor (Homo sapiens), P35462 | D3R DiscoveRx beta-arrestin cells, luminescence, 90 min | max activation, % | hit rate 0.58% among 410,000; in the data active = max activation above about 30%
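Agonist-mode cell screen: cells plated at 1500/well and incubated overnight at 37 °C, then exposed to library compounds for 90 min at 37 °C. Detection reagent was added for 30–60 min at room temperature, and luminescence was read.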
ClpP mod: qHTS Assay for Activators of ClpP; Potency, µM (series often up to 57.5 µM); AID 651965, 2013; hit rate 1.9% among 340,000; purified B. subtilis ClpP, FRET peptide cleavage, 20 min; ATP-dependent Clp protease proteolytic subunit (Bacillus subtilis (strain 168)), P80244; active = well fitted falling curve with a large enough effect; inconclusive = small, poorly fitted or top-dose-only effect; inactive = no such curve, though single readings can be large or run the other way; also: the source files actives as falling curves though it sought activators and does not explain the sign; nearly all actives have a fitted effect of over 65% in size
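ClpP 10 microg/mL final, pH 8 Tris/KCl buffer with BSA, glycerol, Tween-20; compound pinned in; FRET-FV substrate; RT 20 min; Ex320/Em430; ΔFRET vs ADEP 5.8 microM, DMSO, no enzyme.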
TDP1 cell noCPT: qHTS for Inhibitors of human tyrosyl-DNA phosphodiesterase 1 (TDP1): qHTS in cells in absence of CPT; hit rate 15% among 420,000; Potency, µM (doses to about 46.2 µM), hits mostly inhibitors; DT40 Tdp1-/- hTDP1 cells, no CPT, ATP luminescence, 48 h; AID 686978, 2013; also: nearly all actives have a fitted effect of over 55% in size
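A cellular qHTS used chicken DT40 cells lacking endogenous Tdp1 but carrying stably transfected human TDP1. Compounds were applied without camptothecin, and cell growth kinetics were judged by ATP-dependent luminescence after ≥48 hr.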
Numbers stand for hits; - = inactive; ? = inconclusive; . = not tested or not shown; [ ] = remark or other dose. Unless noted, calls follow the shape of the dose curve; as a rule, active = well fitted inhibition curve with a large enough effect; inconclusive = small, poorly fitted or top-dose-only effect; inactive = flat fitted curve, though single readings scatter.

SMILES	D3 antag	IL1B secr inh	TDP1 cell CPT	DRD3 agonist	ClpP mod	TDP1 cell noCPT
Cc1cccc(Nc2ncnc3onc(-c4ccc(F)cc4)c23)c1C	-	-	?	-	-	?
O=C(CSCc1ccc([N+](=O)[O-])cc1)Nc1ccccc1C(=O)O	-	-	-	-	.	?
Oc1ccccc1/C=N/Nc1nc2ccccc2o1	-	-	3.3µM	-	.	2.9µM
CCCNC(=O)C1(C)CCCN(C(=O)Cc2cccc(OC)c2)C1 (stereo unspecified)	-	-	-	-	-	-
C=CCN(CC=C)C(=S)Nc1ccc2nsnc2c1	-	-	-	-	-	?
CC1(OC(=O)CCc2ccccc2)C(=O)C=C2C=C(c3ccc(C#N)cc3)N(c3ccccc3)C=C2C1=O (stereo unspecified)	-	-	?	-	-	13µM
O=C(Nc1ccc(N2CCCCC2)cc1)c1cc([N+](=O)[O-])cc([N+](=O)[O-])c1	-	-	-	-	.	-
COCCn1c(=O)c(-c2cc(F)cc(F)c2)nc2cnc(OCc3ccccc3)nc21	.	.	-	.	.	-
C=CCn1c(SCC(=O)Nc2ccc(Br)cc2)nc(O)c(CC)c1=O	-	-	-	-	-	-
COCCn1c(=O)c(-c2ccc(F)cc2)nc2cnc(Oc3cccc(Cl)c3)nc21	.	.	-	.	.	-
CN1C(c2ccc(F)cc2)=CS/C1=C(/C#N)c1nnc(N2CCOCC2)n1-c1ccccc1	-	-	?	-	-	-
CCOC(=O)c1c(NC(=O)CSc2nc3ccccc3o2)sc(C)c1C	-	-	?	-	-	?
CC(=O)Oc1ccccc1Cn1c(C)c(C(=O)NCc2cccc([N+](=O)[O-])c2)sc1=O	?	-	?	-	-	21µM
COc1ccc(OC)c(NC(=O)C2CCCN(S(=O)(=O)c3ccc4[nH]c(=O)ccc4c3)C2)c1 (stereo unspecified)	.	.	?	-	-	23.1µM
COc1ccc(C(=O)NCC(c2ccc3c(c2)OCO3)N2CCN(c3ccc(F)cc3)CC2)cc1 (stereo unspecified)	.	.	3.3µM	-	-	1.6µM
O=C(Nc1ccc(Br)c(C(F)(F)F)c1)c1ccccc1	-	-	21µM	-	-	23µM
CCOCCCNc1ccc(N2C(=O)CCCC2=O)cc1[N+](=O)[O-]	-	-	-	-	.	-
CCNc1ccc(S(=O)(=O)NCCN(C)C)cc1[N+](=O)[O-]	-	-	-	-	-	-
Cn1c(N)c(C(C[N+](=O)[O-])c2ccccc2Cl)c(=O)n(C)c1=O (stereo unspecified)	-	-	4.11µM	-	-	4.61µM
Cc1ccccc1S(=O)(=O)NC1OC(=O)C(Cl)=C1Cl (stereo unspecified)	-	-107	21µM	-	-	?
CCC(C)C(NC(=O)C1CCC(C)CC1)C(=O)NCCCN1CCCCC1CC (stereo unspecified)	-	-63.5	-	-	-	-
Cc1ccccc1NC(=S)NCCC(c1ccccc1)c1ccccc1	-60	-62	?	-	13µM	?
COc1ccccc1C1CN(Cc2c(C)nn(C)c2Cl)Cc2ccccc2O1 (stereo unspecified)	.	.	-[9.04 µM]	.	.	-
Brc1ccc(/C=N/Nc2nc3ccccc3o2)cc1	?	-	-	-	-	-
Cc1[nH]c(=O)[nH]c(=O)c1NC(=O)CSc1ncccc1-c1nc2ccccc2[nH]1	-	-	-	-	?	-
SMILES	D3 antag	IL1B secr inh	TDP1 cell CPT	DRD3 agonist	ClpP mod	TDP1 cell noCPT
Cc1ccc(-c2ccc(=O)n(CCC(=O)N3CCN(c4ccccc4)CC3)n2)cc1	-	?	-	-	.	?
O=C(NC1CC1)c1ccc2c(c1)N(Cc1ccccc1)CCS2	-	-	?	-	-	-
COc1ccc(NC(=O)C(CC(C)C)NC(=O)C2CCC(C)CC2)c(OC)c1 (stereo unspecified)	-	?	14.6µM	-	-	?
CCCc1cc(C(=O)Nc2cccnc2)no1	-	-	9.2µM	-	-	-
O=C1CCCc2c1cc(-c1ccccc1)n2-c1ccccc1	-	-	-	-	-	?
Clc1cccc(Cc2c(-c3ccco3)nc3ccc(Br)cn23)c1	-	-	?	-	-	23µM
Cc1c(Cl)ccc2sc(N3CCN(C(=O)CS(=O)(=O)c4ccccc4)CC3)nc12	.	.	6.5µM	-	-	4.1µM
CC1=NN(C(=O)c2ccc(Br)cc2)C(O)(C(F)(F)OC(F)(F)F)C1 (stereo unspecified)	-	-55	?	-	-	?
COC(=O)N/N=C/c1cn(Cc2ccccc2Cl)c2ccccc12	-	-	18µM	-	-	21µM
COc1ccc2c(CNCc3ccco3)c(C(=O)O)n(Cc3ccc(F)cc3Cl)c2c1	.	.	?	-	-	2.59µM
O=[N+]([O-])c1cccc(CN2CCCCCC2)c1	-55.0	-	-	-	.	-
CCCCCCN1CCN(C2CN(Cc3cn(Cc4ccc(C)cc4)nn3)S(=O)(=O)C2)CC1 (stereo unspecified)	-	-	?	-	-	26µM
C=CCNC(=O)C(=O)NCC(c1ccc2c(c1)OCO2)N1CCN(c2ccc(F)cc2)CC1 (stereo unspecified)	-	-	16µM	-	-	?
Cc1ccc(NC(=O)c2ccc3ccccc3n2)cc1S(=O)(=O)N1CCOCC1	-	-	?	-	.	15µM
Cc1ccc2c(c1)NC(=O)C(CC(=O)Nc1ccc(CN3CCC(C)CC3)cc1)O2 (stereo unspecified)	-60.6	-	?	-	-	?
Cc1ccc(NC(=O)Nc2cn(CC(C)C)c(=O)c3ccccc23)cc1N(C)C	.	.	21µM	-	?	23µM
CSC1=NC(NCCCO)c2c(sc3c2CC(C)(C)OC3)N1 (stereo unspecified)	-	-	-	-	11.2µM	?
CC(C)(C)OC(=O)N[C@@H](CC(=O)OCc1ccccc1)C(=O)O	-	-	?	-	.	?
COCC(C)N=C1NN=C(c2cc(C)n(Cc3ccccc3Cl)c2C)CS1 (stereo unspecified)	-	?	13µM	-	-	12µM
Cn1c(=N)n(CC(=O)c2ccc(Br)cc2)c2ccccc21	-	.	20.6µM	-	-	18.4µM
CC(=O)N1c2ccc(S(=O)(=O)N3CCC(C(=O)Nc4ccc(F)cc4)CC3)cc2CC1C (stereo unspecified)	-	-	18µM	-	-	13µM
CNc1cccc(-c2cccc(O)c2)n1	-53	-	-	-	-	-
C[C@@H](c1ccccc1)N1C[C@H](COCc2ccccc2)Oc2cc(N3CC[C@H](O)C3)ccc2S1(=O)=O	-	-	?	-	-	21µM
CCOc1ccc(-n2c(C)nc3cc(C(=O)NCCC4=CCCCC4)ccc32)cc1	.	.	18.4µM	-	-	16.4µM
CN(C(=O)COC(=O)c1cc(NS(=O)(=O)c2cc([N+](=O)[O-])ccc2Cl)ccc1O)C1CCCCC1	-	-81	-	-	-	-

Bioassay records from PubChem.
